In PMC7819943, “Rice protein-binding microarrays: a tool to detect cis-acting elements near promoter regions in rice”:
In all, about 39,000 sequences were measured (“fluorescence intensity (a.u.)”: median about 4,300, highest 2% from about 39,000 on). Shown is part of a subset that was picked to be rich in the highest values.

These sequences were tested against T1, OsSMF1 (Oryza sativa, UniProt Q6ZLB0 1-436) (assay: protein-binding microarray (RPBM); PBS, 2% BSA, 51.3 ng/ul salmon testes DNA, 50 uM zinc acetate, 200 nM TF, 25 C, 1 h; high values mean tight binding). Settings: protein: recombinant; tags: N-terminal polyhistidine and DsRed monomer fusion (pET32a); chain copies: 2; label: CyDye5-dUTP incorporated in the synthesized complementary strand; 3' TTTTT single-stranded linker to array surface; dsDNA, one strand shown.
T1 sequence: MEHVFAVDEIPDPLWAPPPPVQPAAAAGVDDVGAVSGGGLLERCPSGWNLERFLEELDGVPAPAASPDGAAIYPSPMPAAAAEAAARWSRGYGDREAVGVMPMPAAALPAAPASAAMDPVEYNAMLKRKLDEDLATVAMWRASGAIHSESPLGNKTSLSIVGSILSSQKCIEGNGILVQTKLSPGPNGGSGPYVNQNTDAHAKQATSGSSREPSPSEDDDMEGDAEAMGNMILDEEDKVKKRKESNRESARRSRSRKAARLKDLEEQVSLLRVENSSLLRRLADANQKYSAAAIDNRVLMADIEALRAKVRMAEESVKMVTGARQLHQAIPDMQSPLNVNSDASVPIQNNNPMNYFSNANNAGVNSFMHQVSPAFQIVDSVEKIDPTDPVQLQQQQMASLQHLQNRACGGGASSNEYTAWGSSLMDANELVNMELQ
Procedure, shortened: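 Binding signal is reported as fluorescence intensity per feature (arbitrary units) from an Axon 4000B scanner. Incubation used 200 nM of each Ni–NTA-purified, N-terminally polyhistidine- and DsRed-fused transcription factor from E. coli BL21-CodonPlus on a double-stranded custom Agilent array for 1 h at 25 °C, with 50 µM zinc acetate in the buffer, followed by washing.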
For “GACACCACCGCCGCCGCCGTCCTCGTCATCTCCAGATCGCCGGAGTCACCTAGTGCAG”, the binding signal was 9120 fluorescence intensity (a.u.). With “ATGATGATGATCCTGATCCTGATCTTCCTCCTCGATCGACCGGAGTCACCTAGTGCAG” the binding signal was 42700 fluorescence intensity (a.u.). In the case of “CGAGAGCGAACGGCCGTCTGCCACGTCACTTTCGCCACCCCGGAGTCACCTAGTGCAG”, the binding signal is reported as 41900 fluorescence intensity (a.u.). “TTGGCGTGACTAGGCGCAATTTCTGCAAATTGGAGCTCGGCGGAGTCACCTAGTGCAG” was tested, and the binding signal was 7820 fluorescence intensity (a.u.). For “CTTGCACAAGTACAGTACGTGTACATGCATGTATGCTACCCGGAGTCACCTAGTGCAG”, the binding signal was 5700 fluorescence intensity (a.u.). “CTAAGGGTCTAAGAGATGATGCTGTGATGAGGTGGATCATCGGAGTCACCTAGTGCAG” was tested, and the binding signal was 4840 fluorescence intensity (a.u.). “GAAAACTAGTCCAAAATGAGTCTTTGCTTCAATGCAAACGCGGAGTCACCTAGTGCAG” was tested, and the binding signal was 39000 fluorescence intensity (a.u.). For “ATAATGAAAATGAGAATTCATGCCAGCTCTGCAAAGTGGACGGAGTCACCTAGTGCAG”, the binding signal was 4780 fluorescence intensity (a.u.). In the case of “ATTGGGGAGAGGAGCTGGGCGAGGCGGGGCTTGGGCTCGGCGGAGTCACCTAGTGCAG”, the binding signal is reported as 3390 fluorescence intensity (a.u.). “CTTCTTTCCCGCACGCGCGGCTCGCGCATGCATGCACGATCGGAGTCACCTAGTGCAG” was tested, and the binding signal was 15000 fluorescence intensity (a.u.). “TGTGAATTACTAGTAGTACGTAAGCATAAATACGCCACCCCGGAGTCACCTAGTGCAG” was tested, and the binding signal was 3550 fluorescence intensity (a.u.). In the case of “GCAGTGGCTAAGCTTAAGCTCAGGTATGATGACTCGTTGGCGGAGTCACCTAGTGCAG”, the binding signal is reported as 3610 fluorescence intensity (a.u.). For “CCAGCATCGCCGGCAGATCCACGTCGAGCATCGCGGCAGGCGGAGTCACCTAGTGCAG”, the binding signal was 5190 fluorescence intensity (a.u.). With “TGTGCCCTCTCCGTTCGATCCAGGAAAATGATAGTGTGATCGGAGTCACCTAGTGCAG” the binding signal was 50200 fluorescence intensity (a.u.). With “AGTAGAGAGATCTTGACAAAGTCATCGGTGATGAAGTCGACGGAGTCACCTAGTGCAG” the binding signal was 3570 fluorescence intensity (a.u.). With “CATCCCTGGTGCTCTTGGTCTCTTGGCAGCTGTGGAAGGACGGAGTCACCTAGTGCAG” the binding signal was 43000 fluorescence intensity (a.u.). In the case of “GTGCAGATCCACTGTCTGCTCATTGGGCTTATTCATGGCTCGGAGTCACCTAGTGCAG”, the binding signal is reported as 40700 fluorescence intensity (a.u.). “ATCCCATCGCGCCACGCGAGCTCGATCGATCGAGGTGTGTCGGAGTCACCTAGTGCAG” was tested, and the binding signal was 3490 fluorescence intensity (a.u.). With “TGAATGCACGTACTGGTGATGAATCTCTGATGGATGGAAGCGGAGTCACCTAGTGCAG” the binding signal was 3210 fluorescence intensity (a.u.). “ATTGGATGCTGAATTGATGAGTACATACGTATACGTATACCGGAGTCACCTAGTGCAG” was tested, and the binding signal was 4160 fluorescence intensity (a.u.). With “CAGATATTATATTACGTAACATCTTCGTCAAGCTTACAATCGGAGTCACCTAGTGCAG” the binding signal was 3850 fluorescence intensity (a.u.). In the case of “GGCGCCGTGCCGTAATCCATCTCCTCCGTCGTCCAACCTCCGGAGTCACCTAGTGCAG”, the binding signal is reported as 44900 fluorescence intensity (a.u.). With “GAGCGCGGAAGCCGGCGGCGGCCGTACGTGTTCGGCCGGCCGGAGTCACCTAGTGCAG” the binding signal was 3410 fluorescence intensity (a.u.). For “ACACTCCAGCATAGTTAATGTTTACTGCTAGGAGGATTCACGGAGTCACCTAGTGCAG”, the binding signal was 25600 fluorescence intensity (a.u.). For “GCCGTGCCGTGCCGTGCCGGCCCGCGGGCTCGGCCAGCGGCGGAGTCACCTAGTGCAG”, the binding signal was 30700 fluorescence intensity (a.u.). In the case of “CTCAGTATATATGTTTTGAATTCATTATGACATCTTTACACGGAGTCACCTAGTGCAG”, the binding signal is reported as 3360 fluorescence intensity (a.u.). In the case of “TTCGTGGCGGCTCCTCCTGTGCCATGGCCGCCGATGGTGACGGAGTCACCTAGTGCAG”, the binding signal is reported as 3320 fluorescence intensity (a.u.). With “CCGAAGGAGTACGTGCCAAGTCGGCCCATCAGGCCCACGTCGGAGTCACCTAGTGCAG” the binding signal was 4010 fluorescence intensity (a.u.). With “GATTAAATGGAAGAGAGAATGAATAATTAAGATTTAAAGACGGAGTCACCTAGTGCAG” the binding signal was 27400 fluorescence intensity (a.u.). In the case of “TGTACCTGAAACTATTGTTATGTCCAGGTCAGGAGCAGTGCGGAGTCACCTAGTGCAG”, the binding signal is reported as 3360 fluorescence intensity (a.u.). “TAATTCCAAGCTTGTTTCACCGACCTGCCAAACTCGATTGCGGAGTCACCTAGTGCAG” was tested, and the binding signal was 3270 fluorescence intensity (a.u.). In the case of “AAATAGTCACACATAAAATACTATTCATATTTTATCATCTCGGAGTCACCTAGTGCAG”, the binding signal is reported as 13500 fluorescence intensity (a.u.). “AGGGTTATAATTAGATGGGTAGTGGAGGTAGGTAAGAAAACGGAGTCACCTAGTGCAG” was tested, and the binding signal was 4130 fluorescence intensity (a.u.). “CGTGTCCTAATCACCTTGCTTACGTGGCACTTGCCGATTCCGGAGTCACCTAGTGCAG” was tested, and the binding signal was 43900 fluorescence intensity (a.u.). With “AGTTGATAAATTTCAGAAAATTTTGATGACAAAGCAAAGCCGGAGTCACCTAGTGCAG” the binding signal was 5580 fluorescence intensity (a.u.). In the case of “GTAGAAGACCGGCGGAAAGTGTGAGGAGGGTGACAAGGGGCGGAGTCACCTAGTGCAG”, the binding signal is reported as 3420 fluorescence intensity (a.u.). “CATGGTGATGATGGCGGCGGGCGTCCGTCAGCGCCCGCACCGGAGTCACCTAGTGCAG” was tested, and the binding signal was 5860 fluorescence intensity (a.u.). For “GGTAGCTGATACAGGTATGCAGACGAAAGATCACACCTATCGGAGTCACCTAGTGCAG”, the binding signal was 32500 fluorescence intensity (a.u.). “TGCAGGGACGATCTGATGGACAGCTCGGATTCGTCCCACACGGAGTCACCTAGTGCAG” was tested, and the binding signal was 3190 fluorescence intensity (a.u.). “ATAATTTGGTGTTACAGTAAACATTTGCTAATAATGGATTCGGAGTCACCTAGTGCAG” was tested, and the binding signal was 49500 fluorescence intensity (a.u.). “AATTATAAAATCCAGAAAATAAACTAAGAACTGAAAACTACGGAGTCACCTAGTGCAG” was tested, and the binding signal was 5060 fluorescence intensity (a.u.). With “CATGCCAGGTCAGTCGGCATCCATGAAGACTGCACTGCACCGGAGTCACCTAGTGCAG” the binding signal was 42600 fluorescence intensity (a.u.). “CCAATTTCCGACTTCATGAGATTTATGTCTTTGTGGTCAGCGGAGTCACCTAGTGCAG” was tested, and the binding signal was 3210 fluorescence intensity (a.u.). For “AGCGGCGTCGTCTCGGCGGTGGCCGGTGCCACGGCGGCGGCGGAGTCACCTAGTGCAG”, the binding signal was 6200 fluorescence intensity (a.u.). “GACCCAGCAAGCAAGAGCGTCTAGTCACCTCAACCACGAACGGAGTCACCTAGTGCAG” was tested, and the binding signal was 6180 fluorescence intensity (a.u.). For “TGGTGCTGTGGTGGTGGTGGTCATGGACTCATTGGGCATGCGGAGTCACCTAGTGCAG”, the binding signal was 3180 fluorescence intensity (a.u.). In the case of “CAAAAGGGAATGCTTTAGGCAGATCATGGAGATAAAGACTCGGAGTCACCTAGTGCAG”, the binding signal is reported as 39000 fluorescence intensity (a.u.). In the case of “CCGACGAGGACGAGGCGGCGTGGTCGAAGCCGGCGGTCGGCGGAGTCACCTAGTGCAG”, the binding signal is reported as 42500 fluorescence intensity (a.u.). “TTTATTTCTACCGCCACGTAGGTGCCATGTCAATGTCACGCGGAGTCACCTAGTGCAG” was tested, and the binding signal was 14300 fluorescence intensity (a.u.). With “ACAAGCCACGTAGGCGCCACGTCAGCCAAAACCGCCTTCACGGAGTCACCTAGTGCAG” the binding signal was 44100 fluorescence intensity (a.u.). For “CGACGTCGGCGAGGGAGGGCTTCCTGGGCACGTCGGCGAGCGGAGTCACCTAGTGCAG”, the binding signal was 3150 fluorescence intensity (a.u.). “GACACAAACAAAATCGAGAAGATGGCATACCTACCATACACGGAGTCACCTAGTGCAG” was tested, and the binding signal was 22800 fluorescence intensity (a.u.). For “CCCGCGGATCGATCGATCGCCGCCGCGCGCCTGGACGAGCCGGAGTCACCTAGTGCAG”, the binding signal was 3300 fluorescence intensity (a.u.). In the case of “GCTGTCCTGCTCGTCGGCCTCCACGCGCGCTCATCGGCCTCGGAGTCACCTAGTGCAG”, the binding signal is reported as 3240 fluorescence intensity (a.u.). In the case of “TGTGATGTGGGCATGCGTGTGCGCACGTGTTCTATTGGTGCGGAGTCACCTAGTGCAG”, the binding signal is reported as 17600 fluorescence intensity (a.u.). In the case of “TTGGCCGGTAACGCGTCATGACTCATGAGCTACTGGACTTCGGAGTCACCTAGTGCAG”, the binding signal is reported as 9990 fluorescence intensity (a.u.). “GTCGTCTAGTAGTAGTAGCCTACCACCACCTCCCTCGGCGCGGAGTCACCTAGTGCAG” was tested, and the binding signal was 3230 fluorescence intensity (a.u.).
